GRP78 ERSR act = inducers of ER stress response in human glioma cells | AID 602332 | Potency, µM, inactives show top-dose activation, most hits filed as activators | 420,000 tested, 0.02% active | U87-MG GRP78 promoter luciferase reporter, 16 h; active = well fitted activation curve with a large enough effect; also: potency is read from the fitted curve at half-maximal effect; series mostly up to about 76 µM; % of control where 0% means no effect; nearly all actives have a fitted effect of over 35% in size
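Stably transfected U87-MG glioma cells carrying a GRP78-based luciferase sensor; 16 h compound incubation. Luminescence end-point read 10 min after Bright-Glo addition at room temperature.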
D1 antagonist = blocks dopamine activation of the human D1 receptor | P21728 | HEK293 TREx D1 cells, calcium flux, dopamine EC80; active compounds read low | activity change, negative = inhibition, % at 10 µM | 360,000 tested, 3.2% active | AID 504652; in the data active = activity change below about -30%; also: % is scaled to controls: 0 for no effect and ±100 for the full control effect
Target sequence (P21728 whole entry, looked up): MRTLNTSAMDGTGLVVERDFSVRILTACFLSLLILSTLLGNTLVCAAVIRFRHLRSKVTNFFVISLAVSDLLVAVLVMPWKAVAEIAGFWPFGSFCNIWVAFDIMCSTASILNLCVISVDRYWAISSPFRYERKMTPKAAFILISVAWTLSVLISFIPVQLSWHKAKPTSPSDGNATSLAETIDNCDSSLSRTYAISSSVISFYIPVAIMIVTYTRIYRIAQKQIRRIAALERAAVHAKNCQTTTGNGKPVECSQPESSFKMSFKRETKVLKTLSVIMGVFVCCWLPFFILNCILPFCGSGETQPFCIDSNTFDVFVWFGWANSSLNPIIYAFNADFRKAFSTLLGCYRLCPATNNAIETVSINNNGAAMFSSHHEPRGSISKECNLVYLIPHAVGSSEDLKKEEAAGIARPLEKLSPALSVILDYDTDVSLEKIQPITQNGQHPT
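Cells carrying a force-coupled, tetracycline-inducible human D1 receptor report calcium flux. Each well gets a 10 s baseline, compound with 180 s monitoring, then an EC80 dopamine stimulus with a second 180 s kinetic read.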
TRHR enhancer = allosteric enhancers of human TRH receptor; P34981; TRHR cells, fluo-8 calcium fluorescence, EC20 TRH enhancement; enhancement, % at 2 µM; 360,000 tested, 0.66% active; in the data active = enhancement above about 30%; also: 0% is about no effect
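Enhancer read-out: after compound pinning and an initial kinetic agonist-mode read, an EC20 of TRH (10 nM final) was injected and fluo-8 calcium signal (Ex 480/Em 530) followed at 1 s/cycle for 100 cycles in TRHR-expressing cells.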
D1 potentiator = enhances dopamine response at the human D1 receptor | P21728 | HEK293 TREx D1 cells, calcium flux, dopamine EC20 potentiation | potentiation, % at 10 µM | 360,000 tested, 0.036% active | AID 504651; in the data active = potentiation above about 30%; also: 0% is about no effect
TRHR agonist = activates the human TRH receptor | TRHR cells, calcium flux fluo-8, FDSS agonist mode | P34981 | activation, % at 2 µM | AID 493084 | 360,000 tested, 0.18% active; also: 0% is about no effect
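Fluo-8-loaded TRHR cells; 10 s baseline, compound added, kinetic Ca2+ fluorescence read 1/s, agonist mode.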
D1 ag = activates the human D1 dopamine receptor. P21728. HEK293 T-REx D1 cells, calcium flux, agonist mode. activation, % at 2 µM. 360,000 tested, 1% active; also: 0% is about no effect
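Tetracycline-induced HEK293 TREx D1 cells, force-coupled to calcium signalling, were dye-loaded with a no-wash calcium kit. Compound was pin-added after a 10 s baseline. Fluorescence was read kinetically at 1 cycle/s for 180 s, with calcium rises flagged as agonism.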
Starred values were filed as active, the others as inactive; ? = inconclusive; . = no result shown; ! = a repeat was not active. Compounds with a hit are over-represented: about 4% of the library has one in this group of screens. Rule as the data show it, unless noted: active = activation above about 30%; inactive = the rest.

SMILES | GRP78 ERSR act | D1 antagonist | TRHR enhancer | D1 potentiator | TRHR agonist | D1 ag
COc1cccc(CN(C)C(=O)CSC(C)C(=O)Nc2cc(C)on2)c1OC (configuration not stated) | -1% | 5 | -3 | 7 | -1 | 1
O=C(COC(=O)Cc1ccc(Cl)cc1Cl)NCc1ccccc1 | -3% | . | . | . | . | .
Cc1ccc(OCCCn2ccnc2)c([N+](=O)[O-])c1 | -3% | -6 | -2 | 1 | 0 | 1
O=C(NC(=S)Nc1ccc(F)cc1)c1ccc2c(c1)OCCO2 | -1% | -3 | 33* | -4 | 1 | 3
C[C@@H](C(=O)NCCc1c[nH]c2ccccc12)[C@H]1C[C@]1(C)[C@H](NC(=O)OCc1ccccc1)c1ccccc1 | -3% | 0 | 1 | 13 | 0 | 1
Cc1ccccc1CNC(=O)CN1CCSc2ccccc21 | 2% | -31* | -12 | -2 | 0 | 1
COc1ccccc1-n1cnc2cc(NCc3cccs3)ccc21 | -1% | -19 | -4 | 2 | 0 | -1
Cc1ccc(NC(=O)c2oc3ccc(S(=O)(=O)N4CCC5(CC4)OCCO5)cc3c2C)cc1C | -2% | -32*! | 6 | -3 | 1 | -2
Cc1ccc(CNC(=O)c2ccc(-n3c(C)cc4c3CCCC4)cc2)cc1 | -3% | 4 | 31* | 2 | 0 | 0
CCc1ccc2nc3n[nH]c(N)c3cc2c1 | 4% | -9 | 6 | 1 | -1 | 2
Cc1ccc(NC(=O)CCCc2ccccc2)c([N+](=O)[O-])c1 | 8% | -48* | -4 | 0 | -1 | 2
COc1cccc(-c2cnc(C(O)c3cccc(C)c3C)[nH]2)c1 (configuration not stated) | 0% | . | . | . | . | .
CCOC(=O)C1=C(O)C(=O)N(c2ccc(S(N)(=O)=O)cc2)C1c1ccc(Br)cc1 (configuration not stated) | -6% | -2 | 10 | -1 | 0 | 8
COc1ccc(C(=O)NNC(=O)c2ccc3ccccc3c2O)cc1 | -2% | -2 | 1 | -1 | 0 | 2
COc1ccc(SCC(=O)Nc2ccc(N3CCN(C)CC3)c(F)c2)cc1 | 1% | 3 | -8 | -25 | -1 | 4
CN1CCN(C(=O)CSc2ccc(C(F)(F)F)cc2[N+](=O)[O-])CC1 | -3% | -65* | -4 | -10 | 0 | 4
c1ccc(Cn2nnc3c(N4CCCCCC4)ncnc32)cc1 | 0% | 15 | -1 | 8 | 0 | -2
S=C(NCc1ccccc1)NCc1cccc(Cl)c1 | -5% | -17 | -12 | -3 | 0 | 1
O=C(NCCc1ccccc1)C1CCN(Cc2cc3ccccc3n2Cc2cccc(Cl)c2)CC1 | -5% | -12 | 31* | -3 | 0 | 2
CCc1ccc(-n2c(=O)c3cccnc3n2CC(=O)Nc2cc(OC)ccc2OC)cc1 | -1% | 7 | 0 | 4 | 0 | 1
CCC(=O)N(CCCN(C)C)c1nc(-c2cc(OC)ccc2OC)cs1 | 1% | 8 | 16 | -1 | -1 | 8
Nc1c(C(=O)c2ccccc2)sc2nsc(SCCN3CCOCC3)c12 | 6% | -42* | 11 | 4 | 89* | 194*
COCCCNC(=O)CS(=O)Cc1nc(-c2ccccc2C)oc1C (configuration not stated) | -4% | -48* | 1 | -3 | 0 | 2
O=C(c1ccccc1F)N1CCCC(C(=O)N2CCc3ccccc3C2)C1 (configuration not stated) | -4% | 17 | 17 | 0 | 0 | 2
CN1CCN(C(=O)CSc2nnc(COc3ccccc3)o2)CC1 | -4% | -1 | 8 | 0 | 0 | 4
SMILES | GRP78 ERSR act | D1 antagonist | TRHR enhancer | D1 potentiator | TRHR agonist | D1 ag
CCCN1C(=O)/C(=C/c2c(NCCCOCC)nc3c(C)cccn3c2=O)SC1=S | 1% | 12 | 11 | 6 | -1 | 0
CC(C)(C)c1ccc(C(=O)N2CCN(S(=O)(=O)c3ccc(Br)s3)CC2)cc1 | -4% | -32* | -2 | -11 | 0 | 6
COc1ccc(CNC(=O)C[C@@H]2C[C@H]3c4cc(NC(=O)NC5CCCC5)ccc4O[C@H]3[C@H](CO)O2)cc1 | -4% | . | . | . | . | .
CC(=O)c1ccc(S(=O)(=O)NCCCC(=O)N(C)Cc2ccc3c(c2)OCO3)cc1 | -2% | -57* | -6 | -9 | 0 | 7
COC(=O)c1c(N)nc(C)n1-c1ccc(OC)cc1 | -2% | -14 | 0 | 41* | 0 | 4
O=C(c1cc(COc2cccc3cnccc23)on1)N1CCCC(CCCO)C1 (configuration not stated) | -5% | -55* | -3 | -3 | 1 | 14
O=C(NCCc1ccc(Cl)cc1)c1ccc(CSCc2ccccc2Cl)o1 | -4% | -20 | -4 | -2 | 2 | 31*
Cc1cc(C)cc(OCCn2ccnc2)c1 | -1% | 29 | 35* | -2 | 0 | 2
COc1c(C)cccc1C(=O)NCCCNC(=O)c1ccc(C)nc1 | 2% | 0 | 5 | -1 | 0 | 2
CN(CC(=O)Nc1ccc(OC(F)(F)F)cc1)C(=O)c1ccc(N2CCCC2=O)cc1 | -3% | -32* | -2 | -7 | 0 | 10
COc1ccc(NC(=O)c2cc([N+](=O)[O-])ccc2O)cc1 | -13% | -31* | 0 | -2 | 1 | 26
CCOc1ccc(NS(=O)(=O)c2ccc3[nH]cc(C(=O)NCc4ccco4)c(=O)c3c2)cc1 | -5% | -48* | 24 | 2 | 0 | 0
CC(=O)N(C1=C(Cl)C(=O)c2ccccc2C1=O)C1CCCCC1 | -13% | -35* | -10 | -15 | 1 | 1
COc1ccc(-c2noc(N3CCC(C(=O)Nc4ccccc4F)CC3)n2)cc1 | -1% | 1 | -4 | -10 | 0 | -1
Cc1cc(C)c2nc(N(CCCN(C)C)C(=O)c3ccc4c(c3)CCCC4)sc2c1 | -6% | 25 | 33* | 14 | 3 | 4
COC(=O)Cc1c(C)c2ccc(OCC(=O)N(C)C)cc2oc1=O | 0% | -3 | 30* | -2 | 1 | 4
CCOc1ccccc1NC(=O)CN1CCC(NC(=O)c2ccccc2C)CC1 | -2% | -8 | -6 | -4 | -1 | 2
COc1ccc(N2CCN(S(=O)(=O)c3c(C(=O)N4CCOCC4)c(C)n(C)c3C)CC2)cc1 | ? | -35* | -3 | -1 | 0 | 4
Cc1ccc(N=CC2=C(O)CC(c3ccco3)CC2=O)cc1 (configuration not stated) | 7% | -38* | 3 | 3 | 0 | 3
CCOc1ccc(Nc2cc(C)nc3ccc(C)cc23)cc1 | -4% | . | . | . | . | .
Cc1nn(-c2ccccc2)c(/N=C/c2ccc(O)cc2)c1-c1ccccc1 | 3% | -44* | -8 | -8 | 0 | 1

High-throughput results deposited in PubChem by National Center for Advancing Translational Sciences (NCATS).
